An excerpt weighted towards active compounds, which were near 3.5% of everything screened.
Tb PYK inh: qHTS of Trypanosoma Brucei Inhibitors. pyruvate kinase (Trypanosoma brucei), Q57TT1. TbPYK enzyme, Kinase-Glo Plus ATP luminescence, 45 min. Potency, µM (series often up to 76.8 µM), actives largely listed as inhibitors. 0.12% of 410,000 active; also: nearly all actives have a fitted effect of over 50% in size
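In this concentration-response screen, enzyme-free wells defined baseline while DMSO plates tracked drift. Each reaction combined TbPYK, substrate, compound and 130 uM ADP for 45 min at room temperature. Kinase-Glo Plus luminescence gave the signal.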
LmPK inh: qHTS Assay for Inhibitors of Leishmania Mexicana Pyruvate Kinase (LmPK); Q27686; purified LmPK, Kinase-Glo ATP luminescence, 1 h; Potency, µM (doses to about 57.5 µM), actives largely listed as inhibitors; 0.37% of 290,000 active; AID 1721, 2009
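0.1 nM LmPK, 0.5 mM PEP, 0.1 mM ADP; 50 mM imidazole pH 7.2, 7 mM MgCl2, 50 mM KCl; 1 h RT. Kinase-Glo luminescence readout, normalized to no-enzyme (full inhibition) and uninhibited wells.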
Giardia FBPA inh-1: qHTS Assay for Inhibitors of Fructose-1,6-bisphosphate Aldolase from Giardia Lamblia | AID 2451, 2010 | Potency, µM (doses to about 59.6 µM), usual class: inhibitors | 0.71% of 290,000 active | purified Giardia FBPA | A8B2U2; also: nearly all actives have a fitted effect of over 55% in size
Target sequence (A8B2U2 whole entry, looked up): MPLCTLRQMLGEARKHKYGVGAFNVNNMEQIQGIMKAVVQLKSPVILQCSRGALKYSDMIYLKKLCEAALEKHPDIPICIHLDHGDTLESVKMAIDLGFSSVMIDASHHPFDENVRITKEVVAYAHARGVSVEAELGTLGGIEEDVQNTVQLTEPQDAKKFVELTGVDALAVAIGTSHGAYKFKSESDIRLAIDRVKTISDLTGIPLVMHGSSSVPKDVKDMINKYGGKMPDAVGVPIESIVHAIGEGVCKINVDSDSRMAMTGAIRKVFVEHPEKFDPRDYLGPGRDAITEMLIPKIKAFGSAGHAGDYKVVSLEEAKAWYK
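Giardia FBPA (40 nM reagent) was preincubated 10 min at RT with compound (up to 57.5 uM final), then substrate plus GAPDH/TPI/NAD/arsenate coupling system with diaphorase/resazurin was added; resorufin fluorescence (525/598 nm) was read after 20 min.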
NS1 function inh: qHTS Assay for Inhibitors of Influenza NS1 Protein Function | Potency, µM (doses to about 46.1 µM) | 0.4% of 270,000 active | AID 2326, 2010; calls by dose curve; also: actives are rising curves; nearly all actives have a fitted effect of over 50% in size
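A cell-based growth assay was used: compounds that relieve NS1-induced slow growth of budding yeast raise OD600. Assay medium was yeast nitrogen base with ammonium sulphate and -URA supplement, pH 6.0, with 2% galactose.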
RE007 growth inh: qHTS Assay for Inhibitors of the HIV-1 protein Vpr | S. pombe RE007 Vpr strain, BacTiter-Glo ATP luminescence, 24 h | Potency, µM (highest dose often 92.2 µM), hits mostly inhibitors | 0.21% of 360,000 active | AID 651644, 2012; active = well fitted falling curve with a large enough effect; inconclusive = small, poorly fitted or top-dose-only effect; inactive = no such curve, though single readings can be large or run the other way; also: nearly all actives have a fitted effect of over 50% in size
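Fission yeast RE007 carrying one integrated HIV-1 vpr copy, seeded at OD 0.01 in PMG+AL medium with 23 nL pinned compound. Grown 24 h at 30 degrees; viability read by BacTiter-Glo luminescence after 5 min.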
Sm TGR block: qHTS Assay for the Inhibitors of Schistosoma Mansoni Peroxiredoxins | AID 485364, 2010 | purified TGR, DTNB reduction, TNB absorbance 405 nm | Potency, µM (series often up to 114 µM), usual class: inhibitors | 3% of 360,000 active | Schistosoma mansoni thioredoxin glutathione reductase (TGR), Q962Y6; also: nearly all actives have a fitted effect of over 60% in size
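Kinetic colorimetric format: TGR-catalysed, NADPH-driven DTNB reduction monitored via TNB absorbance. Enzyme dispensed at 20 nM; compound exposure 15 min at room temperature before reaction start.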
Giardia growth: qHTS Assay for Inhibitors of Fructose-1,6-bisphosphate Aldolase from Giardia Lamblia: Giardia lamblia growth inhibition. shares compounds with Giardia FBPA inh-1. Giardia lamblia trophozoite growth inhibition. Potency, µM (series often up to 57.5 µM), most hits filed as inhibitors. 5% of 1,500 active;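 also: trophozoites exposed to compound for 48 h at 37 °C; nearly all actives have a fitted effect of over 70% in size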
Mammalian tox: qHTS Assay for Inhibitors of Fructose-1,6-bisphosphate Aldolase from Giardia Lamblia: Mammalian cellular toxicity. shares compounds with Giardia FBPA inh-1. mammalian cell viability counter-screen, qHTS. Potency, µM (highest dose often 57.5 µM), most hits filed as inhibitors. 4% of 1,500 active. AID 2786, 2010;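 also: Chinese hamster ovary cells used as mammalian cytotoxicity surrogate; viability measured as cellular ATP by luminescence; compound exposure lasted 48 h before reading; nearly all actives have a fitted effect of over 60% in size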
Giardia FBPA inh-2: qHTS Assay for Inhibitors of Fructose-1,6-bisphosphate Aldolase from Giardia Lamblia: Primary screen confirmation; shares compounds with Giardia FBPA inh-1; purified Giardia aldolase enzyme activity, qHTS; Potency, µM (titrated, usually from 57.5 µM), actives largely listed as inhibitors; 5% of 1,500 active; AID 2787, 2010; also: nearly all actives have a fitted effect of over 45% in size
Rabbit aldolase: qHTS Assay for Inhibitors of Fructose-1,6-bisphosphate Aldolase from Giardia Lamblia: Rabbit FBPA Selectivity; shares compounds with Giardia FBPA inh-1; Rabbit muscle FBPA enzyme inhibition, selectivity counter-screen; Potency, µM (titrated, usually from 57.5 µM), actives largely listed as inhibitors; 4% of 1,500 active; also: nearly all actives have a fitted effect of over 60% in size
Target sequence (P00883 whole entry, looked up): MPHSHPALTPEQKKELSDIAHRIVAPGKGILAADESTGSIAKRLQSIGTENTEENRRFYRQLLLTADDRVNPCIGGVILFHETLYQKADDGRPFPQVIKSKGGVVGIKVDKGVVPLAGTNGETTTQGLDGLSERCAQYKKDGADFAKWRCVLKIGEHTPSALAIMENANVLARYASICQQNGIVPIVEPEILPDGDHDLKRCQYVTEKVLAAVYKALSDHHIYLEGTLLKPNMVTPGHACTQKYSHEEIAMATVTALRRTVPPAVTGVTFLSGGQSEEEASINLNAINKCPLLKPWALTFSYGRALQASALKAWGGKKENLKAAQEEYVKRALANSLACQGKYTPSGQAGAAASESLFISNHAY
GAPDH coupling: qHTS Assay for Inhibitors of Fructose-1,6-bisphosphate Aldolase from Giardia Lamblia: Coupling assay counterscreen confirmation. shares compounds with Giardia FBPA inh-1. GAPDH coupling enzyme counterscreen, biochemical, qHTS. AID 2795, 2010. Potency, µM (titrated, usually from 57.5 µM), hits mostly inhibitors. 6% of 1,500 active; also: nearly all actives have a fitted effect of over 55% in size
A number is an active result; [ ] = dose if it differs, or a comment. Unless noted, calls follow the shape of the dose curve; as a rule, active = well fitted curve in the direction sought with a large enough effect; inconclusive = small, poorly fitted or top-dose-only effect, or another doubt; inactive = no such curve, though single readings can be large; an effect the other way counts as inactive or inconclusive.

Screening CC(C)(C)c1ccc(C(=O)Nc2cccc3c(=O)[nH][nH]c(=O)c23)cc1 returned Tb PYK inh inactive, LmPK inh inactive, Giardia FBPA inh-1 19.9µM, NS1 function inh inactive, RE007 growth inh inactive, Sm TGR block inactive, Giardia growth inconclusive, Mammalian tox inconclusive, Giardia FBPA inh-2 inactive, Rabbit aldolase inactive and GAPDH coupling inactive.
`O=C(NC(=S)N1CCN(C/C=C/c2ccccc2)CC1)c1ccc(Cl)nc1` gave Tb PYK inh inactive, LmPK inh inactive, Giardia FBPA inh-1 7.92µM, NS1 function inh inactive, RE007 growth inh inactive, Sm TGR block inactive, Giardia growth inactive, Mammalian tox inconclusive, Giardia FBPA inh-2 inactive, Rabbit aldolase inactive and GAPDH coupling inactive.
`COc1ccc2cc3cc(C(=O)NCCN4CCc5ccccc5C4)oc3nc2c1` gave Tb PYK inh inactive, LmPK inh inactive, Giardia FBPA inh-1 18µM, NS1 function inh inactive, RE007 growth inh inconclusive, Sm TGR block inactive, Giardia growth inactive, Mammalian tox inactive, Giardia FBPA inh-2 inactive, Rabbit aldolase inactive and GAPDH coupling inactive.
O=C1C2ON(c3ccccc3)C(c3ccccc3F)C2C(=O)N1c1ccccc1 (stereo not drawn) was read as Tb PYK inh inactive, LmPK inh inactive, Giardia FBPA inh-1 inactive, NS1 function inh inactive, RE007 growth inh inactive and Sm TGR block inactive.
`O=C(NCC(=O)N1CCN(C/C=C/c2ccccc2)CC1)c1ccc(Br)cc1` gave Tb PYK inh inactive and RE007 growth inh inactive.
Screening CCN(CC)c1ccc(/C=C(\C#N)C(=O)c2ccc(Br)cc2)cc1 returned Tb PYK inh inactive, LmPK inh inactive, Giardia FBPA inh-1 inactive, NS1 function inh inactive, RE007 growth inh inconclusive and Sm TGR block inactive.
`Cc1cc(C)nc(N/N=C/c2ccc(Cl)cc2)n1` gave Tb PYK inh inactive, LmPK inh inactive, Giardia FBPA inh-1 11µM, NS1 function inh inactive, RE007 growth inh inactive, Sm TGR block inactive, Giardia growth inactive, Mammalian tox inactive, Giardia FBPA inh-2 inactive, Rabbit aldolase inactive and GAPDH coupling inactive.
For COc1cccc2c(C)cc3nnc(SCC(=O)Nc4ccc(C)cc4)n3c12 the results were Tb PYK inh inactive and Sm TGR block inactive.
`Cc1nc(S(=O)(=O)N2CCN(c3cccc(Cl)c3)CC2)cn1C` gave Tb PYK inh inactive and Sm TGR block inactive.
Screening COc1ccc(CCn2c(C)c(C(C)=O)c(C(C)=O)c2C)cc1OC returned Tb PYK inh inactive, LmPK inh inactive, Giardia FBPA inh-1 inactive, RE007 growth inh inactive and Sm TGR block inactive.
For COc1ccc(-c2cc(C(F)(F)F)nc(SCC(=O)NCCc3ccccc3)n2)cc1OC the results were Tb PYK inh inactive and Sm TGR block inactive.
For CCC(=O)NNC(=S)NC(=O)c1ccc(C)cc1 the results were Tb PYK inh inactive, LmPK inh inactive, Giardia FBPA inh-1 18µM, NS1 function inh inactive, RE007 growth inh inactive, Sm TGR block inactive, Giardia growth inconclusive, Mammalian tox inactive, Giardia FBPA inh-2 inactive, Rabbit aldolase inactive and GAPDH coupling inactive.
Screening COc1ccccc1N1CCN(S(=O)(=O)c2c(C)sc3ncn(CC(=O)N(C)c4ccc(C(C)C)cc4)c(=O)c23)CC1 returned Tb PYK inh inactive and Sm TGR block inactive.
Screening COCCCNC(=O)CS(=O)(=O)Cc1nc(-c2cccc(OC)c2)oc1C returned Tb PYK inh inactive, LmPK inh inactive, Giardia FBPA inh-1 inactive, NS1 function inh inactive, RE007 growth inh inactive and Sm TGR block inconclusive.
`C=C1CCC[C@]2(C)C[C@H]3OC(=O)C(CNCCN(CC)CC)[C@H]3CC12` (stereo partly drawn) gave Tb PYK inh inactive, LmPK inh inactive, Giardia FBPA inh-1 16µM, NS1 function inh inactive, RE007 growth inh inactive, Sm TGR block inactive, Giardia growth inconclusive, Mammalian tox inactive, Giardia FBPA inh-2 inactive, Rabbit aldolase inactive and GAPDH coupling inactive.
COc1ccc2cc3cc(C(=O)NCCN4CCc5ccccc5C4)sc3nc2c1 was read as Tb PYK inh inactive, LmPK inh inactive, Giardia FBPA inh-1 16µM, NS1 function inh inactive, RE007 growth inh inactive, Sm TGR block inactive, Giardia growth inactive[10.4 µM], Mammalian tox inactive, Giardia FBPA inh-2 inactive, Rabbit aldolase inactive and GAPDH coupling inactive.
Screening O=C(N/N=C/c1ccccn1)c1ccc2nc[nH]c2c1 returned Tb PYK inh inactive, LmPK inh inactive, Giardia FBPA inh-1 15.8µM, NS1 function inh inactive, RE007 growth inh inactive, Sm TGR block inactive, Giardia growth inactive[10.4 µM], Mammalian tox inactive, Giardia FBPA inh-2 inactive, Rabbit aldolase inactive and GAPDH coupling inactive.
COc1ccc(S(=O)(=O)Nc2cc(C(=O)NC(C)C)ccc2N2CCOCC2)cc1 was read as Tb PYK inh inactive, LmPK inh inactive, Giardia FBPA inh-1 inactive, NS1 function inh inactive, RE007 growth inh inactive and Sm TGR block inactive.
`O=C(N/N=C/c1ccccn1)c1cccc([N+](=O)[O-])c1` gave Tb PYK inh inactive, LmPK inh inactive, Giardia FBPA inh-1 15.8µM, NS1 function inh inactive, RE007 growth inh inactive, Sm TGR block inactive, Giardia growth inactive, Mammalian tox inconclusive, Giardia FBPA inh-2 inactive, Rabbit aldolase inactive and GAPDH coupling inactive.
`Cc1ccc2cc(CN(C(=O)c3ccco3)c3ccccc3C)c(=O)[nH]c2c1` gave Tb PYK inh inactive, LmPK inh inactive, Giardia FBPA inh-1 inactive, NS1 function inh inactive, RE007 growth inh inactive and Sm TGR block inactive.
